# Compounds without any hit were thinned out: in the full panel of roughly 83,000, 20% have a hit.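 Percent growth is the endpoint: 0 to 100 indicates growth inhibition (40 means 60% inhibition), 0 means no net growth, and negative values indicate cell death.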 A number with no mark means an inactive call. Activity calls are given as the source filed them. How the source made its calls: active means growth percent below 10; inactive means the rest.
# System: MDA-MB-468 breast
# Assay: NCI-60 one-dose screen, 48 h (100 = growth as untreated, 0 = no growth, -100 = all killed)
# Conditions: 10 µM unless noted
row,SMILES,growth
1,CC1(C)CC[C@]2(C(=O)N3CCOCC3)CC[C@]3(C)C(=CC[C@@H]4[C@@]5(C)C/C(=C/c6ccncc6)C(=O)C(C)(C)[C@@H]5CC[C@]43C)[C@@H]2C1,3.46% (active)
2,COc1ccc(/C=N/NC(N)=S)c(OC)n1,86.4%
3,CCOC(=O)c1c(C)nc2c(c1N)CC(=O)N2Cc1cc(F)cc(Cl)c1,84.9%
4,NS(=O)(=O)N(c1cc(C(F)(F)F)cc(C(F)(F)F)c1)C1CCN(Cc2ccc(F)cc2)CC1,52.9%
5,C/C(=C(/c1ccccc1)c1ccc(OCC(O)CN2CCOCC2)cc1)c1ccccc1 (stereo not given),85.1%
6,CCN1CCN(c2cc(C)nc(N(CCCNc3ccnc4cc(Cl)ccc34)Cc3cccs3)n2)CC1,-26.4% (active)
7,Oc1ccc(CSc2nnc(-c3ccncc3)o2)c2cccnc12,11.9%
8,CS(=O)(=O)OCCN(CCOS(C)(=O)=O)c1ccc(/C=N/Nc2ccc([N+](=O)[O-])cc2[N+](=O)[O-])cc1,87.9%
9,CC(=O)OC1C=CC(OC(C)=O)O1 (stereo not given),101%
10,Cn1cc(-c2nc(-c3cn(C)c4ncccc34)cs2)c2ccccc21,-21.1% (active)
11,O[C@H]1CO[C@H]2[C@@H]1OC[C@@H]2Oc1ccc(Nc2ccnc(Nc3ccc(O[C@H]4CO[C@H]5[C@@H]4OC[C@@H]5O)c(Cl)c3)n2)cc1Cl,-7.19% (active)
12,CCCCOc1ccc(NC(=O)Nc2nnc(C)s2)cc1,103%
13,COc1ccc(-c2nc3cc(Cl)c(Cl)cc3n2CC(=O)N=Nc2c(O)[nH]c3ccccc23)cc1,60.6%
14,COc1ccc(-n2c(/C=C/c3ccc(O)c(OC)c3)cc(/C=C/c3ccc(O)c(OC)c3)nc2=O)cc1,29%
15,O=c1cc/c(=N\Nc2ccccc2)c(=O)/c1=N/Nc1ccccc1,106%
16,COC(=O)C1=Nc2ccc(F)cc2/C1=C\c1sc(Nc2ccc(O)cc2)nc1O,56.1%
17,CCCCc1c(CCC)c(=N)c2ccccc2n1C,74.2%
18,COC1/C=C/OC2(C)Oc3c(C)c(O)c4c(O)c(c(/C=N/Nc5ccc([N+](=O)[O-])cc5[N+](=O)[O-])c(O)c4c3C2=O)NC(=O)C(C)=C/C=C/C(C)C(O)C(C)C(O)C(C)C(OC(C)=O)C1C (stereo not given),-54.5% (active)
19,Nc1c(C(=O)Nc2ccccc2)sc2nc3c(cc12)C(O)CCC3 (stereo not given),51.6%
20,Cn1cc(-c2nn3c(=O)cc(-c4ccccc4)nc3s2)c2cc(F)ccc21,38.9%

row,SMILES,growth
1,COc1ccc(Nc2ncc(C(N)=O)c(NCCCNC(=O)C3CCC3)n2)cc1,33.1%
2,COc1ccc(-c2cc(/C=C3\C(=O)Nc4ccc(Cl)cc43)[nH]n2)cc1OC,108%
3,Cc1ccc(S(=O)(=O)N2CCC(=O)c3ccccc32)cc1,25.7%
4,CCn1cc(C2=C(c3cn(C)c4ncccc34)C(=O)NC2=O)c2cccnc21,37.2%
5,O=C(COc1ccc(Cl)cc1)N1CCN(Cc2ccc3c(c2)OCO3)CC1,98.5%
6,Nc1nc(N)c(N=Nc2ccccc2)c(-c2ccccc2)n1,8.67% (active)
7,N/C(=N\OC(=O)c1ccccc1)C(Cc1ccccc1)C(=O)NOC(=O)c1ccccc1 (stereo not given),66.1%
8,Cc1cc2nc(CO)[nH]c2cc1C,135%
9,CN(C)c1ccc([C@@H](C(=O)Nc2cccc([N+](=O)[O-])c2)N(C(=O)c2cc3ccccc3[nH]2)c2cccc([N+](=O)[O-])c2)cc1,97.8%
10,COc1ccc(C(=O)c2ccccc2CN2C(=O)c3ccccc3C2=O)cc1,115%
11,O=c1[nH]c(=O)n(C2CC(O)C(CO)O2)cc1CO (stereo not given),101%
12,COc1ccc(-c2nc3sccn3c2-c2nc3c([nH]2)C(=O)c2ccccc2C3=O)cc1,95%
13,COc1ccc(/C=N\NC(=O)c2cnn(CC(O)c3ccccc3)c2N)cc1OCc1ccc(Cl)cc1 (stereo not given),76.8%
14,Cc1ccc(N=CNN=C(N)N)cc1,100%
15,O=C(NCc1ncc[nH]1)c1ccc(-c2nc3ccc4[nH]ncc4c3c3c2CCCC3)cc1,-47.1% (active)
16,CCN(CC)CCOc1ccc(NC(=O)C(C(C)C)N2C(=O)/C(=C/c3ccc(Br)cc3)SC2=S)cc1 (stereo not given),63.2%
17,O=C1ON=[N+](c2ccc(Cc3ccc([N+]4=NOC(=O)C4CN4CCOCC4)cc3)cc2)C1CN1CCOCC1 (stereo not given),11.4%
18,COc1cc(Oc2cc(-c3cccnc3)ccc2NC(=O)Nc2ccc(F)cc2F)cc(OC)c1OC,97.7%
19,C=C(C)[C@@H]1CC[C@]2(C(=O)N3CCN(C)CC3)CC[C@]3(C)[C@H](CC[C@@H]4[C@@]5(C)CC(CCCNC(C)=O)(CCCNC(C)=O)[C@H](OC(C)=O)C(C)(C)[C@@H]5CC[C@]43C)[C@@H]12,99.2%
20,CN(CCCCCl)P(=O)(OCc1ccc([N+](=O)[O-])o1)C(F)(F)C[C@H](NC(=O)CNC(=O)c1ccc(N=[N+]=[N-])cc1)C(=O)NCCc1ccc(O)cc1 (stereo not given in full),12.5%
